Compound activity from PubChem BioAssay.
Shown are actives, neighbours in structure and some others; about 4.6% of the full set was active somewhere.
Tau fibril ThT – qHTS for Inhibitors of Tau Fibril Formation, Thioflavin T Binding; Microtubule-associated protein tau (Homo sapiens), P10636; Potency, µM (doses to about 57.4 µM), for the others: at the top dose activity, negative = inhibition, hits mostly inhibitors; 2.1% of 270,000 active; recombinant tau K18 P301L, heparin-induced fibrillization, ThT fluorescence; also: potency is read from the fitted curve at half-maximal effect; nearly all actives have a fitted effect of over 55% in size
Target sequence (P10636 561-689 P618L limits assumed): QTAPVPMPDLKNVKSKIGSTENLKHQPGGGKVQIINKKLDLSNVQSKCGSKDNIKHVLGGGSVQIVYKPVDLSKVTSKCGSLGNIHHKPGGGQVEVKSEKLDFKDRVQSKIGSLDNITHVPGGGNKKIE
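Using a mix of unlabeled (15 uM) and Alexa 594-labeled (0.24 uM) tau K18 P301L, heparin-triggered fibrillization over 6 hr at 37 C was scored by ThT fluorescence.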
Tau fluor cs – Counterscreen qHTS for Inhibitors of Tau Fibril Formation, Fluorescence Polarization; Potency, µM (titrated, usually from 57.7 µM), for the others: top-dose activity change, negative = decrease; tau K18 P301L Alexa594 fluorescence, heparin fibrillization; 0.93% of 280,000 active; AID 1463, 2008; also: potency is read from the fitted curve at half-maximal effect; nearly all actives have a fitted effect of over 55% in size
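Human tau K18 P301L (15 uM unlabeled, 0.24 uM Alexa 594-labeled) in 100 mM sodium acetate pH 7 with 20 uM heparin, 6 hr at 37 C. ThT 30 uM added, 1 hr ambient; Alexa 594 FP and total fluorescence read at 555/632 nm.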
TRb-SRC2 inh – qHTS for Inhibitors of the Interaction of Thyroid Hormone Receptor and Steroid Receptor Coregulator 2; Potency, µM (series often up to 106 µM), inactives show at the highest dose activity change, negative = inhibition, hits mostly inhibitors; 0.065% of 280,000 active; TRbeta-SRC2 peptide binding, fluorescence polarization; receptor liganded with 1 µM T3;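 also: potency is read from the fitted curve at half-maximal effect; plate controls were bound peptide for no effect and peptide without receptor for full effect; nearly all actives have a fitted effect of over 50% in size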
Target sequence (P10828 whole entry, looked up): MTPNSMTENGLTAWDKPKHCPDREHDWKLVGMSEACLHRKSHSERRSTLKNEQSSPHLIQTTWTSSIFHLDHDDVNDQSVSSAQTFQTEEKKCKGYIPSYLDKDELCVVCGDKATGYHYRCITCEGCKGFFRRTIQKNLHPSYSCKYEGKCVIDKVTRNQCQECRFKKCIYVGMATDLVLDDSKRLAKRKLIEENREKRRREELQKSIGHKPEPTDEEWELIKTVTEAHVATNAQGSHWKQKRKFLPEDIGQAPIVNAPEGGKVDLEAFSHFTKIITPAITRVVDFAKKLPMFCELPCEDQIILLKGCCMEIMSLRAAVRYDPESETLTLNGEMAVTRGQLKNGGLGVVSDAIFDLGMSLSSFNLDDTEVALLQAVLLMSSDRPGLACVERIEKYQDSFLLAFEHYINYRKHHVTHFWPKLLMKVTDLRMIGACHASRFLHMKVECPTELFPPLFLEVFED
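Quantitative HTS by FP: 0.6 uM TRb LBD, 20 nM labeled SRC2 20-mer, 1 uM T3, 5% DMSO; 5 hr ambient incubation; % activity per concentration and potencies from concentration series.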
Tau fibril FP – qHTS for Inhibitors of Tau Fibril Formation, Fluorescence Polarization | Microtubule-associated protein tau (Homo sapiens), P10636 | K18 P301L tau heparin fibrillization, Alexa594 FP, 6 h | Potency, µM (series often up to 57.7 µM), inactives show at the top dose activity, negative = inhibition, actives largely listed as inhibitors | 0.39% of 280,000 active | AID 1468, 2008; also: potency is read from the fitted curve at half-maximal effect; nearly all actives have a fitted effect of over 55% in size
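K18 P301L tau (15 uM unlabeled/0.24 uM Alexa 594-labeled, final) + compound + heparin 20 uM final; 100 mM NaOAc pH 7; 6 hr 37 C; ThT 30 uM final added, 1 hr RT; FP ex 555/em 632 nm.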
TR SRC2 fluor cs – Total Fluorescence Counterscreen for Inhibitors of the Interaction of Thyroid Hormone Receptor and Steroid Receptor Coregulator 2. TRb/SRC2 Texas Red total fluorescence interference. 0.29% of 280,000 active. AID 1479, 2009. Potency, µM (top dose mostly 106 µM), for inactives: top-dose fluorescence change, negative = quenching; active = well fitted curve in either direction with a large enough effect; inconclusive = small, poorly fitted or top-dose-only effect; also: potency is read from the fitted curve at half-maximal effect
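Human TRb ligand-binding domain at 0.6 uM with 20 nM Texas Red SRC2 peptide in Tris buffer containing 1 uM T3 and 5% DMSO, incubated with compound 5 h at ambient temperature. Total fluorescence (555/632 nm) calculated as parallel + 2 × perpendicular.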
PNC inhibitor – High Content Assay for Compounds that inhibit the Assembly of the Perinucleolar Compartment; activity change (PNC), negative = inhibition, % at 10 µM; PC3M PTB-GFP, PNC prevalence imaging, 16 h; stronger effect = lower value; 3.1% of 140,000 active;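 active = readout at or below -70, meaning at least 70% loss of cells showing the perinucleolar compartment, a nuclear body marking cancer cells; inconclusive = readout between -30 and a set limit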;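 also: plate controls were DMSO wells for no effect and camptothecin positive control wells for full effect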
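Compounds are pinned in duplicate onto adhered PC3M cells stably expressing GFP-tagged PTB and incubated 16 h at 37 C. Cells are then fixed, nuclei stained with Hoechst, and PNC-positive cells counted.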
* = called active by the depositor; ? = inconclusive; / = not tested or not shown; [ ] = dose if it differs, or a comment. Unless noted, calls follow the shape of the dose curve; as a rule, active = well fitted curve in the direction sought with a large enough effect; inconclusive = small, poorly fitted or top-dose-only effect, or another doubt; inactive = no such curve, though single readings can be large; an effect the other way counts as inactive or inconclusive. Unless noted, % is scaled to controls: 0 for no effect and ±100 for the full control effect.

SMILES	Tau fibril ThT	Tau fluor cs	TRb-SRC2 inh	Tau fibril FP	TR SRC2 fluor cs	PNC inhibitor
CCOc1cccc2sc(NN)nc12	20µM*	14µM*[quencher]	-1%	?	-4%	/
CC(C)(C)c1cc(C(=O)Nc2ccccc2)ccn1	2%	4%	-4%	3%	-3%	-122*
Cc1ccc(NC(=O)CSc2nnc(NC(=O)CN3CCOCC3)s2)cc1	10%	3%	-30%	2%	0%	-117*
COc1ccc(CNC(=O)CN2C(=O)c3cccnc3Oc3ccc(C)cc32)cc1	2%	1%	-22%	-7%	20µM*[quencher]	/
CCOC(=O)c1c(NC(=O)Cc2coc3cc(C)ccc23)sc2c1CCCC2	?	-20%	?	-4%	0.1µM*[quencher]	/
O=C(O)c1ccc(N2CCOCC2)c(N2C(=O)C3C4C=CC(C4)C3C2=O)c1 (stereo not given)	0%	2%	-5%	4%	-1%	/
CC(=O)NCCNC(=O)c1oc2ccccc2c1CSc1ncn[nH]1	-1%	-4%	-4%	-4%	-2%	/
Cc1ccc(CNC(=O)CSc2nnc(C)c3c(C)n(-c4ccccc4)nc23)cc1	?	-10%	-1%	-6%	0%	/
CCn1c(C)c(C(C)=O)c(N2CCN(c3ccccc3)CC2)nc1=S	22µM*	-19%	-6%	?	6%	?
O=C(c1ccc([N+](=O)[O-])cc1)N1CCOC12CCN(c1ncc(C(F)(F)F)cc1Cl)CC2	-7%	-7%	-8%	2%	-1%	-12
COc1ccc(/C=C2/SC(=O)N(CCC(=O)Nc3ccc(C)cc3)C2=O)cc1OC	?	-2%	-10%	-9%	1%	3
CC(C)(C)C(=O)NC(=S)Nc1ccccc1C(N)=O	-2%	2%	-2%	-3%	-2%	?
CC(=O)NNc1nc(-c2ccc(C)cc2)cs1	?	-16%	12%	-4%	1%	/
CC1CCCC(C)N1/N=C/c1ccccc1C(=O)O (stereo not given)	-4%	-2%	0%	-6%	-7%	/
Oc1c(C=NCc2ccccc2)sc2ccccc12	?	-6%	8%	4%	-2%	/
O=C1CCCCC1	/	/	-6%	/	-1%	/
Cc1ccc(C(=O)/C=C/c2ccc(F)cc2)o1	?	-5%	1%	13%	-4%	5
CC(C(=O)Nc1ccc2c(c1)OCCO2)N(C)Cc1c(F)cccc1Cl (stereo not given)	-14%	-21%	-1%	-6%	-2%	/
CCC(=O)Nc1ccc(S(=O)(=O)N2CCOCC2)cc1	-9%	-6%	-16%	2%	-1%	-80*
Fc1ccc(CN2CCc3nc(N4CCN(c5ccccc5F)CC4)ncc3C2)c(F)c1	-2%	7%	-2%	-4%	-2%	/
OC[C@@H]1[C@@H](c2ccccc2)C(c2ccc(F)cc2)=NN1c1ccccc1	?	10µM*[quencher]	11%	?	1%	/
CN1/C(=C/C=N/NC(=O)c2ccc([N+](=O)[O-])cc2)C(C)(C)c2ccccc21	6.3µM*	?	3%	-6%	-9%	?
COC(=O)C1=C(C)N(Cc2cccnc2)C(=O)/C1=C\c1sccc1C	14µM*	-28%	4%	3%	-3%	/
CC(C)n1c(O)c(/C=C2\C=NN=C2c2ccccc2)sc1=S	-11%	?	3%	14µM*	0%	/
O=C(COC(=O)c1c(F)cccc1F)c1ccc[nH]1	-3%	-8%	14µM*	1%	16µM*[fluorescent]	/
SMILES	Tau fibril ThT	Tau fluor cs	TRb-SRC2 inh	Tau fibril FP	TR SRC2 fluor cs	PNC inhibitor
CCCCCC(=O)Nc1nc(C)c(-c2csc(Nc3ccccc3OC)n2)s1	?	11µM*[quencher]	-2%	?	17%	?
COc1ccc2c(c1)OC/C(=C/c1ccc(OC)c(OC)c1)C2=O	11µM*	?	-9%	-6%	2%	/
O=C1NC(=O)C(=C2CCCCCC2)S1	-4%	-9%	-2%	-7%	0%	-105*
Cc1cc(C)nc(NS(=O)(=O)c2ccc(NC(=O)c3ccco3)cc2)n1	-3%	1%	-2%	-2%	4%	-3
CC1=NOC(=O)/C1=C\c1ccc(-c2ccc(Br)cc2)o1	28µM*	-30%	-3%	2%	-5%	/
O=C(NCc1ccccc1)[C@@H]1C[C@H]1[C@@H](NP(=O)(c1ccccc1)c1ccccc1)c1ccccc1	-9%	-2%	-4%	-6%	0%	22
COc1cc(/C=C2\SC(N3CCc4ccccc4C3)=NC2=O)cc(OC)c1OC	?	-1%	-6%	2%	?	-1
CCC1=NNc2cccc3c(OC)ccc1c23	13µM*	?	-22%	?	-18%	30
Cc1cccc(C)c1NC(=O)COc1ccc2c(C)c(Cc3ccccc3)c(=O)oc2c1C	-9%	-10%	-3%	0%	-6%	?
CSc1nc2sc3c(c2c(=O)n1C)CCC(C)C3 (stereo not given)	?	-10%	3%	3%	0%	13
CCSC1=NC(=O)/C(=C2/C=Cc3ccccc3N2CC)S1	7.1µM*	?	2%	17%	-2%	11
COc1ccc(CNC(=O)c2csnn2)cc1	2%	-4%	9%	-3%	0%	-16
CCn1c2ccccc2c2cc(NC(=O)COC(=O)c3ccccc3O)ccc21	-4%	-28%	-1%	1%	2%	/
Cc1ccc(Nc2nc(CSc3nnc(-c4ccccc4C)n3C)cs2)cc1	?	?	3%	7%	-6%	-107*
Cn1c(=O)oc2cc(S(=O)(=O)NC(Cc3ccccc3)C(=O)NCc3ccc(F)cc3)ccc21 (stereo not given)	13%	7%	8%	-3%	-1%	/
CC1=NN(c2ccccc2)C(=O)/C1=C\C=C1\N(C)c2ccccc2C1(C)C	1.6µM*	?	-5%	1%	-6%	-10
